Screening results deposited in PubChem BioAssay by National Center for Advancing Translational Sciences (NCATS).
Gal4-VP16 FLuc: counter-screen for ROR gamma inhibitors: Gal4-VP16 reporter. Drosophila S2 Gal4-VP16 UAS-luciferase, luminescence, 20 h. Potency, µM (titrated, usually from 53.6 µM), for the others: top-dose activity, negative = inhibition, actives largely listed as inhibitors. hit rate 3.5% among 310,000;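 further: Gal4-VP16 expression switched on by copper sulfate through the metallothionein promoter; nearly all actives have a fitted effect of over 50% in size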
12-LOX inh: ALOX12 (human) lipoxygenase inhibition; P18054; purified 12hLO, xylenol orange hydroperoxide absorbance; Potency, µM (doses to about 108 µM), for the others: top-dose activity change, negative = inhibition, actives largely listed as inhibitors; hit rate 1.1% among 580,000; AID 1671190
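Purified human 12hLO (150 nM final) in 25 mM Hepes, 0.01% Triton X-100, pH 7.0 was preincubated 15 min at room temperature with compound. Then 40 uM arachidonic acid was added, 30 min. Hydroperoxide was read by Fe-XO absorbance ratio 573/405 nm.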
ELG1 repair inh: ELG1-dependent DNA repair inhibition | HEK293T ELG1-luciferase reporter, luminescence, 16 h; DNA damage induced by 5-fluorouridine | Potency, µM (titrated, usually from 46.1 µM), for the others: at the top dose activity change, negative = inhibition, hits mostly inhibitors | hit rate 2.3% among 330,000 | AID 504467; further: nearly all actives have a fitted effect of over 55% in size
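5-Fluorouridine DNA damage + compound/DMSO, 2,000 cells/well, 16 h, 37 °C/5% CO2. ONE-Glo, 30 min RT, luminescence. Readout = decrease in reporter signal.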
DT40 TDP1 CPT: DT40-hTDP1 cell growth loss with CPT. chicken DT40 Tdp1-/-;hTDP1 cells + 20 nM CPT, ATP luminescence, 48 h. hit rate 12% among 420,000. Potency, µM (top dose mostly 46.2 µM), for the others: at the top dose activity change, negative = growth inhibition, actives largely listed as inhibitors; further: nearly all actives have a fitted effect of over 55% in size
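Cell growth measured by CellTiter-Glo luminescence after a minimum 48 h, 37 C compound exposure with 20 nM CPT in Tdp1-knockout DT40 cells stably expressing hTDP1, seeded 400/well; qHTS titration format.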
RORgamma inh: ROR gamma (mouse) transcription inhibition | AID 2551 | hit rate 5.4% among 310,000 | Potency, µM (series often up to 53.6 µM), inactives show at the highest dose activity change, negative = inhibition, actives largely listed as inhibitors | P51450 | Drosophila S2 Gal4-RORgamma UAS-luciferase reporter, 20 h; further: nearly all actives have a fitted effect of over 60% in size
Target sequence (P51450 whole entry, looked up, the tested form may be a part): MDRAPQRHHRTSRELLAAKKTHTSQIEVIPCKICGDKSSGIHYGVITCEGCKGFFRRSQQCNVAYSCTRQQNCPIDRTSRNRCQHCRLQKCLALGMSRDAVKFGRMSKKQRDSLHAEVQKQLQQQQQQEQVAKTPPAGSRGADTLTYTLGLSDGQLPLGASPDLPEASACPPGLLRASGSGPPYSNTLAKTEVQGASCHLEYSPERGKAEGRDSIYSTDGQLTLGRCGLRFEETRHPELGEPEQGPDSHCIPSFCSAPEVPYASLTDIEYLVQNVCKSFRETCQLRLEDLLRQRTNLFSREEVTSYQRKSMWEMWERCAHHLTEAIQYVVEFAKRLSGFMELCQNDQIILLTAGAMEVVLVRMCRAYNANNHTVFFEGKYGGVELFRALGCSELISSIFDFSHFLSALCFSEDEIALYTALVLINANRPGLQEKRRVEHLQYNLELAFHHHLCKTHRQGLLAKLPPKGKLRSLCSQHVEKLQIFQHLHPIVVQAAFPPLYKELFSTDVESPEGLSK
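A Gal4/UAS one-hybrid system in insect cells: metallothionein-promoter Gal4–ROR gamma fusion plus Photinus luciferase reporter. Copper sulfate 700 uM final, 20 hr ambient incubation, luminescent detection after 10 min with reagent.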
DT40 TDP1 no CPT: qHTS for Inhibitors of human tyrosyl-DNA phosphodiesterase 1 (TDP1): qHTS in cells in absence of CPT; hit rate 15% among 420,000; AID 686978, 2013; Potency, µM (highest dose often 46.2 µM), for the others: at the highest dose activity change, negative = growth inhibition, most hits filed as inhibitors; DT40 Tdp1-/- hTDP1 cells, no CPT, ATP luminescence, 48 h; further: nearly all actives have a fitted effect of over 55% in size
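Seeded 400 DT40-hTDP1 cells/well (vehicle DMSO, no 20 nM CPT); pinned compounds; ≥48 hr at 37 °C; CellTiter-Glo luminescence as viability measure.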
Starred values were filed as active, the others as inactive; ? = inconclusive; . = no result given; [ ] = another dose, or the depositor's remark. In the library only some 15% were active in any assay of this set; here they are far more common. The call rests on the fitted dose curve; in most records, active means well fitted curve in the direction sought with a large enough effect; inconclusive means small, poorly fitted or top-dose-only effect, or another doubt; inactive means no such curve, though single readings can be large; an effect the other way counts as inactive or inconclusive. On the % scale 0 is the no-effect control and ±100 the full control effect; potency means the concentration at half of the fitted maximal effect.

SMILES | Gal4-VP16 FLuc | 12-LOX inh | ELG1 repair inh | DT40 TDP1 CPT | RORgamma inh | DT40 TDP1 no CPT
c1coc(CNc2ncnc3c2[nH]c2ccccc23)c1 | . | . | . | 12.6µM* | . | 14.1µM*
N=C(N)SCP(=O)(c1ccccc1)c1ccccc1 | -6.1% | 11.0% | ? | 20.6µM* | 12.8% | 18.4µM*
CC1=NN(c2ccccc2C(=O)O)C(=O)C1N=Nc1ccccc1 (configuration not stated) | -8.8% | 12.1% | 2.7% | 13µM* | 25.6% | 20.6µM*
O=C(COC(=O)c1cc([N+](=O)[O-])ccc1N1CCOCC1)c1ccc(F)cc1 | . | 158.8% | -10.1% | -23.1% | . | ?
CCN(C[C@H]1N[C@@](C)(C(=O)OC)[C@H]2C(=O)N(Cc3ccccc3)C(=O)[C@@H]12)S(=O)(=O)c1ccc(C)cc1 | . | ? | 1.0% | -23.7% | . | -19.6%
O=C(NCCc1ccncc1)C1CN(Cc2cccnc2)CC12CCOCC2 (configuration not stated) | . | 103.6% | . | . | . | .
CCCn1c(-n2nc(C)cc2C)nc2c1c(=O)n(Cc1cccc3ccccc13)c(=O)n2C | . | 6.9% | . | . | . | .
O=C(NC(=S)Nc1nc(-c2ccc(Cl)cc2)cs1)c1cccs1 | 4.3% | -0.4% | -17.5% | ? | 0.794µM* | ?
CC(=O)c1ccc(Nc2ccc([N+](=O)[O-])c3nonc23)cc1 | ? | -3.7% | 1.1% | ? | 11.8%[1.91 µM] | 23.1µM*
O=S(=O)(c1ccccc1)N1N=C(c2ccc(Cl)cc2)CC1c1ccc2nccnc2c1 (configuration not stated) | . | -11.4% | . | . | . | .
COc1ccccc1N1CCN(Cc2nc(N)nc(Nc3ccc(C)c(Cl)c3)n2)CC1 | 1.0% | -29.1% | 14.6µM* | 14.6µM* | 11.2µM* | 9.2µM*
Cc1cccc(C(=O)Oc2ccc(/C=N/O)cc2)c1 | 2µM* | ? | ? | -13.0% | 5.62µM* | -5.1%
Cn1cc(-c2cc3n(n2)CCC(=O)N3CCCC(=O)Nc2ccc(Cl)cc2)c2ccccc21 | . | -11.1% | . | ? | . | ?
O=C1CC(=Nc2ccc([N+](=O)[O-])cc2)NN1c1c(Cl)cc(Cl)cc1Cl | . | 31.6µM* | . | ? | . | 25.9µM*
CCCC(=O)Nc1ccccc1-c1nnn(CC(=O)Nc2ccc(OC)cc2)n1 | . | 4.5% | -29.4% | ? | -10.4%[0.365 µM] | 20.6µM*
Cc1ccc(/C=N/NC(=O)c2nnn(-c3nonc3N)c2C)o1 | -4.1% | -0.8% | 15.0% | -19.5% | 3.0% | 25.9%
CC1(C)CC(=O)c2cc(C#N)c(=O)n(-c3cccc(F)c3)c2C1 | . | 15.8% | . | . | . | .
CCCN1CNc2c(c(=O)[nH]c(=S)n2CCC)C1 | . | . | . | 14.2% | . | 1.8%
COC(=O)c1ccc2nc(-c3ccc(F)cc3)c(Cc3ccccc3C(F)(F)F)n2c1 | . | 0.0% | . | -10.2% | . | -22.7%
O=C(O)c1ccc(/C=N/NC(=O)c2cc3ccccc3cc2O)cc1 | . | 30.2% | -9.9% | -6.4% | . | 3.8%
Cc1ccccc1Nc1cc(C(=O)NCc2cccs2)c2ccccc2n1 | . | ? | . | 20.6µM* | . | ?
CCN(CC)CCN(C(=O)c1ccco1)c1nc2cc(C)cc(C)c2s1 | . | ? | . | ? | . | 23.1µM*
O=C(c1cc(C2CC2)nc2ccccc12)N1CCN(Cc2ccccc2)CC1 | . | 2.5% | . | . | . | .
CN([C@@H](C(=O)OC(C)(C)C)c1ccccc1)S(=O)(=O)c1cccc(S(=O)(=O)N(C)[C@@H](C(=O)OC(C)(C)C)c2ccccc2)c1 | 6.2% | -0.3% | -13.6% | 13µM* | -30.6% | ?
COc1ccc(C(C)=O)cc1COC(=O)/C=C/c1cc(Br)ccc1F | . | 8.0% | . | . | . | .
SMILES | Gal4-VP16 FLuc | 12-LOX inh | ELG1 repair inh | DT40 TDP1 CPT | RORgamma inh | DT40 TDP1 no CPT
O=c1c2c([nH]c3ccc(Br)cc13)CCCC2 | ? | 154.5% | -8.7% | 23.1µM* | -3.4% | ?
CCCn1c(N2CCN(C(=O)Nc3ccc(Cl)cc3)CC2)nc2ccccc21 | -8.0% | 5.3% | ? | ? | 15.3% | 23.1µM*
O=C(Nc1ccc2c(c1)OCO2)c1cc(-c2cccnc2)nc2ccccc12 | 2.2% | 0.4% | -11.3% | -17.1% | 5.4% | ?
CC1CCc2nc(N)c(C#N)c(-c3ccc(F)cc3)c2C1 (configuration not stated) | . | 2.4% | . | . | . | .
CCCCNC(=O)c1ccc(NC(=O)c2ccccc2C)cc1 | . | -9.5% | . | . | . | .
Cc1[nH]n(-c2ccccc2)c(=O)c1C=Nc1ccc(S(=O)(=O)NC(N)=O)cc1 | -20.3% | -10.1% | 3.3% | -27.7% | -10.3% | -25.7%
Cc1nn(-c2ccc3nncn3n2)c2c1C(c1ccc(O)c(Cl)c1)CC(=O)N2 (configuration not stated) | . | 3.4% | . | . | . | .
O=C(CNC(=O)c1ccccn1)N=Nc1c(O)[nH]c2ccccc12 | -3.5% | ? | ? | ? | 8.4% | 14.6µM*
O=c1cc(O)c2c(=O)n(Cc3ccccc3)c3ccccc3c2o1 | -1.9% | -26.7% | ? | ? | -2.0% | 23.1µM*
COc1cc(C(=O)Nc2ccc(NC(=O)C3CCCCC3)nc2)cc(OC)c1OC | 4.8% | -26.5% | -6.1% | ? | 0.2% | 18.4µM*
COc1cccc(/C(O)=C/c2nc3ccc(C(=O)NCCc4ccc(Cl)cc4)cc3[nH]c2=O)c1 | 14.1µM* | -18.4% | ? | 6.51µM* | ? | 6.51µM*
COc1ccc(CN(C)C(=O)c2ccccc2Sc2ccccc2C#N)c(OC)c1 | -0.2% | ? | -13.2% | 23.1µM* | 22.6% | 23.1µM*
CCCNC(=O)N1CCC(O)(c2cnc(CN3CCC3)s2)CC1 | . | 94.8%[176 µM] | . | . | . | .
CC(C)(C)C1COc2ccccc2N1C(=O)c1cccc(Cl)c1 (configuration not stated) | -1.2% | -5.9% | -8.4% | ? | -2.6% | 23.1µM*
CCOc1ccc(-n2c(=O)c3c(C)c(C)sc3n(CC(=O)N3CCC(C)CC3)c2=O)cc1 | . | ? | . | ? | . | 20.6µM*
CC(=O)N1CCN(c2ccc(NC(=O)COc3ccc(Cl)cc3Cl)cc2)CC1 | 1.0% | ? | 9.2µM* | 23.1µM* | 7.7% | 18.4µM*
O=C1CC(N2CCN(c3ccccn3)CC2)C(=O)N1c1ccc(F)cc1 (configuration not stated) | 7.6% | 7.9% | 17.2% | -9.1% | -9.3% | -12.3%
O=C(COc1cccc(Cl)c1)Nc1cc(S(=O)(=O)N2CCOCC2)ccc1N1CCOCC1 | 1.6% | 0.6% | ? | ? | 27.0% | 18.4µM*
N#Cc1c(-c2ccc(Cl)cc2Cl)csc1N | . | 20µM* | . | . | . | .
